Laboratory results taken from PubChem BioAssay (NCI).
This is part of a sample that, as a whole, favours compounds with a hit. Of some 83,000 tested, about 20% had one in any assay.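 Step 1: grow cells in 96-well plates. Step 2: add test compound at a single concentration. Step 3: incubate 48 h. Step 4: record percent growth.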 Activity calls are given as the source filed them. How the source made its calls: active means growth percent below 10; inactive means the rest.

Columns and labels:
Assay in all cases: NCI-60 one-dose screen, 48 h (100 = growth as untreated, 0 = no growth, -100 = all killed)
Settings in all cases: 10 µM unless noted
DU-145 prostate = tested on: DU-145 prostate
MALME-3M melanoma = tested on: MALME-3M melanoma
MDA-MB-231 breast = tested on: MDA-MB-231 breast
RXF 393 renal = tested on: RXF 393 renal
SF-268 CNS = tested on: SF-268 CNS
SF-295 CNS = tested on: SF-295 CNS
SF-539 CNS = tested on: SF-539 CNS
UACC-257 melanoma = tested on: UACC-257 melanoma
M14 melanoma = tested on: M14 melanoma
HCT-15 colon = tested on: HCT-15 colon
HT29 colon = tested on: HT29 colon
SNB-75 CNS = tested on: SNB-75 CNS
SNB-19 CNS = tested on: SNB-19 CNS
U251 CNS = tested on: U251 CNS
PC-3 prostate = tested on: PC-3 prostate
SK-MEL-5 melanoma = tested on: SK-MEL-5 melanoma
UACC-62 melanoma = tested on: UACC-62 melanoma
LOX IMVI melanoma = tested on: LOX IMVI melanoma
SK-MEL-28 melanoma = tested on: SK-MEL-28 melanoma

Measured: growth

Cc1cc2c(c(C)c1Cl)C(=O)/C(=C/c1ccc(O)c(O)c1)O2
inactive: DU-145 prostate 109% | MALME-3M melanoma 111% | MDA-MB-231 breast 91.3% | RXF 393 renal 113% | SF-268 CNS 108% | SF-295 CNS 103% | SF-539 CNS 100% | UACC-257 melanoma 97.7% | M14 melanoma 95.2% | HCT-15 colon 106% | HT29 colon 106% | SNB-75 CNS 99% | SNB-19 CNS 99.2% | U251 CNS 85.4% | PC-3 prostate 100% | SK-MEL-5 melanoma 100% | UACC-62 melanoma 88.8% | LOX IMVI melanoma 93.7% | SK-MEL-28 melanoma 105%

CCc1c2c(nc3ccc(OCc4ccc(B(O)O)cc4)cc13)-c1cc3c(c(=O)n1C2)COC(=O)[C@]3(O)CC
inactive: MDA-MB-231 breast 28.8% | HCT-15 colon 18% | PC-3 prostate 24.4% | SK-MEL-28 melanoma 36%
active: DU-145 prostate 9.26% | MALME-3M melanoma -7.08% | RXF 393 renal -45.5% | SF-268 CNS 7.54% | SF-295 CNS 1.47% | SF-539 CNS -7.49% | UACC-257 melanoma -12.2% | M14 melanoma 1.07% | HT29 colon 3.65% | SNB-75 CNS -7.42% | SNB-19 CNS 8.1% | U251 CNS -12% | SK-MEL-5 melanoma -67.5% | UACC-62 melanoma -25.1% | LOX IMVI melanoma -47.8%

NS(=O)(=O)c1ccc(CCN2C(=O)C=CC2=O)cc1
inactive: DU-145 prostate 109% | MALME-3M melanoma 102% | MDA-MB-231 breast 104% | RXF 393 renal 111% | SF-268 CNS 100% | SF-295 CNS 102% | SF-539 CNS 101% | UACC-257 melanoma 101% | M14 melanoma 107% | HCT-15 colon 99.3% | HT29 colon 97.2% | SNB-75 CNS 99.3% | SNB-19 CNS 107% | U251 CNS 104% | PC-3 prostate 100% | SK-MEL-5 melanoma 104% | UACC-62 melanoma 104% | LOX IMVI melanoma 97% | SK-MEL-28 melanoma 107%

O=C1NN(C(=O)c2ccccc2)C(c2ccc(Cl)c(Cl)c2)=C/C1=C\c1ccc([N+](=O)[O-])cc1
inactive: DU-145 prostate 108% | MALME-3M melanoma 88.3% | MDA-MB-231 breast 80.4% | RXF 393 renal 74.3% | SF-268 CNS 74.8% | SF-295 CNS 88.5% | SF-539 CNS 90.5% | UACC-257 melanoma 96.5% | M14 melanoma 41.8% | HCT-15 colon 71.8% | HT29 colon 101% | SNB-75 CNS 65.3% | SNB-19 CNS 58.7% | U251 CNS 69.7% | PC-3 prostate 46.7% | SK-MEL-5 melanoma 86.8% | UACC-62 melanoma 70.3% | LOX IMVI melanoma 86.9% | SK-MEL-28 melanoma 111%

O=C(Cn1c(C(=O)c2ccccc2)nc2ccccc21)c1ccc(F)cc1
inactive: DU-145 prostate 96.6% | MALME-3M melanoma 57.2% | MDA-MB-231 breast 46.7% | RXF 393 renal 45.5% | SF-268 CNS 73.3% | SF-295 CNS 62.9% | SF-539 CNS 78.8% | UACC-257 melanoma 75.2% | M14 melanoma 44% | HCT-15 colon 44.4% | HT29 colon 23.3% | SNB-75 CNS 48.4% | SNB-19 CNS 74.5% | U251 CNS 55.1% | PC-3 prostate 78.2% | SK-MEL-5 melanoma 60.7% | UACC-62 melanoma 37.1% | LOX IMVI melanoma 61.3% | SK-MEL-28 melanoma 54%

C=C(C)[C@@H]1CC[C@]2(C(=O)N[C@H](CO)Cc3ccccc3)CC[C@]3(C)[C@H](CC[C@@H]4[C@@]5(C)CCCNC(C)(C)[C@@H]5CC[C@]43C)[C@@H]12
active: DU-145 prostate -87.4% | MALME-3M melanoma -82.9% | MDA-MB-231 breast -87.1% | RXF 393 renal -91.5% | SF-268 CNS -81.2% | SF-295 CNS -91.8% | SF-539 CNS -87.7% | UACC-257 melanoma -88.8% | M14 melanoma -90.2% | HCT-15 colon -82.3% | HT29 colon -86.1% | SNB-75 CNS -95.1% | SNB-19 CNS -88% | U251 CNS -89.7% | PC-3 prostate -84.9% | SK-MEL-5 melanoma -95.5% | UACC-62 melanoma -85.6% | LOX IMVI melanoma -86.2% | SK-MEL-28 melanoma -92.3%

CCCCCCCC(=O)OCC/C=C/C1OC1C1OC(=O)/C=C\C=C\C(=O)N(C(C)=O)C(=O)/C=C(/C)CCC2OC2C1OC(=O)NC(C)=O (stereo unspecified)
inactive: DU-145 prostate 84.3% | MALME-3M melanoma 123% | MDA-MB-231 breast 73.9% | RXF 393 renal 78.7% | SF-268 CNS 93.4% | SF-295 CNS 90.9% | SF-539 CNS 25.9% | UACC-257 melanoma 84.2% | M14 melanoma 81.7% | HCT-15 colon 84.1% | HT29 colon 50.8% | SNB-75 CNS 79.3% | SNB-19 CNS 179% | U251 CNS 69.8% | SK-MEL-5 melanoma 67.5% | UACC-62 melanoma 68% | LOX IMVI melanoma 54% | SK-MEL-28 melanoma 87.1%

COc1ccc(/C=C2\COc3ccc(-c4ccccc4)cc3C2=O)c(OC)c1
inactive: DU-145 prostate 102% | MALME-3M melanoma 91.6% | MDA-MB-231 breast 93% | RXF 393 renal 83% | SF-268 CNS 97.7% | SF-295 CNS 190% | SF-539 CNS 97.3% | UACC-257 melanoma 82.8% | M14 melanoma 92.6% | HCT-15 colon 84.3% | HT29 colon 76.7% | SNB-75 CNS 65.5% | SNB-19 CNS 103% | U251 CNS 84.6% | PC-3 prostate 78.2% | SK-MEL-5 melanoma 81.2% | UACC-62 melanoma 74.1% | LOX IMVI melanoma 79% | SK-MEL-28 melanoma 108%
